Screens: PubChem BioAssay, Broad Institute
This is one part of a sample in which hits are shown more often than they occur.
miR122 inh: raises miR-122 sensor activity in Huh7 cells. actives 0.14% (n = 340,000). Huh7 psiCHECK-miR122 Renilla luciferase sensor, 48 h. activation, % at 12.5 µM;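 active = mean activation of 30% or more, with every replicate also reaching 30%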;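 also: 0% = median of neutral control wells and 100% = median of positive control wells; higher luciferase signal means stronger suppression of miR-122 activity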
* hit, by the source's call.

How did C[C@@H]1CN([C@@H](C)CO)C(=O)c2cc(Br)cnc2O[C@@H]1CN(C)C(=O)c1cccnc1 do in these assays?
miR122 inh: -5

What do the screens show for `Cc1ccc(C)c(S(=O)(=O)NCCCc2ccccc2)c1`?
miR122 inh: -93

How did C[C@@H]1CN([C@H](C)CO)C(=O)c2cc(C#Cc3ccccc3)cnc2O[C@H]1CN(C)Cc1ccccn1 do in these assays?
miR122 inh: -2

Results for O=S(=O)(Nc1ccc2ccccc2c1)c1ccccc1 ?
miR122 inh: -170

What do the screens show for `C[C@@H]1CN([C@H](C)CO)C(=O)c2cc(-c3ccncc3)cnc2O[C@H]1CN(C)C(=O)c1ccccc1F`?
miR122 inh: 4

Results for C[C@H](CO)N1C[C@H](C)[C@H](CN(C)Cc2ccccc2C(=O)O)Oc2ncc(C3=CCCCC3)cc2C1=O ?
miR122 inh: 0

How did C/C=C/c1ccc2c(c1)O[C@@H](CN(C)C(=O)CC1CC1)[C@@H](C)CN([C@H](C)CO)S2(=O)=O do in these assays?
miR122 inh: -6

What do the screens show for `C[C@H]1CN([C@@H](C)CO)C(=O)c2cc(-c3cccnc3)cnc2O[C@@H]1CN(C)S(C)(=O)=O`?
miR122 inh: -18

How did CC(=O)N(C)C[C@@H]1Oc2cc(C#CC3(O)CCCC3)ccc2S(=O)(=O)N([C@@H](C)CO)C[C@H]1C do in these assays?
miR122 inh: 3

What do the screens show for `Cc1ccc(S(=O)(=O)N(C)C[C@@H]2Oc3cc(C#CC4CCCC4)ccc3S(=O)(=O)N([C@H](C)CO)C[C@H]2C)cc1`?
miR122 inh: -3

What do the screens show for `C[C@@H]1CN([C@@H](C)CO)C(=O)c2cc(C#Cc3ccccc3F)cnc2O[C@H]1CN(C)C(=O)C1CCOCC1`?
miR122 inh: -3

What do the screens show for `NC1=NC[C@@H](CC2CCCCC2)N1CCc1cc(C(F)(F)F)cc(C(F)(F)F)c1`?
miR122 inh: 35*

What do the screens show for `CCC(=O)Nc1ccc2c(c1)C(=O)N(C)C[C@H](OC)[C@@H](C)CN(C(C)=O)[C@@H](C)CO2`?
miR122 inh: -3

How did CO[C@@H]1CN(C)C(=O)c2ccc(NC(=O)NC(C)C)cc2OC[C@H](C)NC[C@@H]1C do in these assays?
miR122 inh: -57

What do the screens show for `CO[C@@H]1CN(C)C(=O)c2ccc(NC(C)=O)cc2OC[C@@H](C)N(S(C)(=O)=O)C[C@H]1C`?
miR122 inh: -4

Results for C[C@H](CO)N1C[C@H](C)[C@@H](CN(C)C(=O)CN(C)C)Oc2ncc(C#C[C@@H](C)O)cc2C1=O ?
miR122 inh: 6

What do the screens show for `COc1cccc(C#Cc2ccc3c(c2)O[C@@H](CN(C)S(=O)(=O)c2ccccc2F)[C@@H](C)CN([C@@H](C)CO)S3(=O)=O)c1`?
miR122 inh: 1

What do the screens show for `COc1ccc(S(=O)(=O)Nc2cccc3c2O[C@@H](CN(C)Cc2ccc(C(F)(F)F)cc2)[C@H](C)CN([C@H](C)CO)C3=O)cc1`?
miR122 inh: -102

Results for CCOC(=O)CSc1nnnn1-c1cccc2ccccc12 ?
miR122 inh: 38*

What do the screens show for `CCC(=O)N(C)C[C@H]1Oc2cc(C#C[C@H](C)O)ccc2S(=O)(=O)N([C@@H](C)CO)C[C@@H]1C`?
miR122 inh: 0

Results for Clc1ccc(CSc2nnc(-c3ccncc3)o2)c(Cl)c1 ?
miR122 inh: 33*

How did CCC(=O)Nc1ccc2c(c1)OC[C@H](C)N(Cc1ccccc1F)C[C@@H](C)[C@H](OC)CN(C)C2=O do in these assays?
miR122 inh: -1

How did Cn1c(-c2ccc(N)cc2)nc2ccccc21 do in these assays?
miR122 inh: 36*

How did CCCNC(=O)Nc1ccc2c(c1)OC[C@H](C)NC[C@H](C)[C@H](OC)CN(C)C2=O do in these assays?
miR122 inh: -4

Results for COc1ccccc1-c1cnc2c(c1)C(=O)N([C@H](C)CO)C[C@H](C)[C@@H](CN(C)C(=O)CN(C)C)O2 ?
miR122 inh: 6

Results for CO[C@H]1CN(C)C(=O)c2cc(NC(C)=O)ccc2OC[C@H](C)N(C(=O)c2ccccc2)C[C@H]1C ?
miR122 inh: 3

How did CCC(=O)Nc1ccc2c(c1)OC[C@H](C)N(C(=O)c1ccncc1)C[C@@H](C)[C@@H](OC)CN(C)C2=O do in these assays?
miR122 inh: 1

How did COc1ccc2[nH]c3c4c(ccc3c2c1)C(=O)C=CC4=O do in these assays?
miR122 inh: 42*

How did CN1C(=O)c2cc(NC(=O)Cc3cccs3)ccc2OC[C@@H]2O[C@H](CC(=O)NCc3ccc(-c4ccccc4)cc3)CC[C@@H]21 do in these assays?
miR122 inh: -188

How did C[C@H](O)C#Cc1ccc2c(c1)O[C@H](CN(C)Cc1ccc(-c3ccccc3)cc1)[C@@H](C)CN([C@H](C)CO)S2(=O)=O do in these assays?
miR122 inh: 49*

What do the screens show for `CO[C@@H]1CN(C)C(=O)c2ccc(NC(=O)C3CCC3)cc2OC[C@H](C)NC[C@@H]1C`?
miR122 inh: -4

How did COc1cccc(NC(=O)N(C)C[C@H]2Oc3ncc(C#Cc4ccccc4)cc3C(=O)N([C@@H](C)CO)C[C@@H]2C)c1 do in these assays?
miR122 inh: -3

Results for C[C@H]1CN([C@@H](C)CO)C(=O)c2cc(-c3ccc(F)cc3)cnc2O[C@@H]1CN(C)CC1CCOCC1 ?
miR122 inh: 3

Results for C[C@@H]1CN([C@@H](C)CO)C(=O)c2cccc(N(C)C)c2O[C@@H]1CN(C)Cc1ccc(C(=O)Nc2ccccc2N)cc1 ?
miR122 inh: -109

How did COc1ccccc1-c1ccc2c(c1)O[C@H](CN(C)S(=O)(=O)c1ccccc1)[C@@H](C)CN([C@@H](C)CO)S2(=O)=O do in these assays?
miR122 inh: -45

What do the screens show for `C[C@H]1CN([C@@H](C)CO)C(=O)c2cc(C3=CCCCC3)cnc2O[C@@H]1CN(C)CC1CCOCC1`?
miR122 inh: -3

What do the screens show for `C[C@H]1CN([C@@H](C)CO)S(=O)(=O)c2ccc(C#Cc3ccc(F)cc3)cc2O[C@@H]1CN(C)S(=O)(=O)c1cn(C)cn1`?
miR122 inh: -44

Results for C[C@@H]1CN([C@H](C)CO)C(=O)Cc2cc(NC(=O)Nc3ccc4c(c3)OCO4)ccc2O[C@@H]1CN(C)C(=O)Nc1cccc2ccccc12 ?
miR122 inh: -129

How did C[C@H](CO)N1C[C@H](C)[C@@H](CN(C)Cc2ccc3c(c2)OCO3)Oc2c(NC(=O)C3CC3)cccc2C1=O do in these assays?
miR122 inh: -92

What do the screens show for `C[C@H]1CN([C@@H](C)CO)S(=O)(=O)c2ccc(-c3cccc(C#N)c3)cc2O[C@H]1CN(C)Cc1ccccn1`?
miR122 inh: 6

How did CN(C)C(=O)c1ccc(-c2ccc([C@H]3[C@@H](CO)N4CCCCN(C(=O)C5CCCC5)C[C@@H]34)cc2)cc1 do in these assays?
miR122 inh: 30*

Results for COc1ccc(C#Cc2cnc3c(c2)C(=O)N([C@@H](C)CO)C[C@H](C)[C@H](CN(C)CC2CCCC2)O3)cc1 ?
miR122 inh: 11

How did C[C@@H]1CN([C@@H](C)CO)S(=O)(=O)c2ccc(-c3ccc(C(=O)N(C)C)cc3)cc2O[C@@H]1CN(C)C(=O)C1CCC1 do in these assays?
miR122 inh: 40*
